Screening results (PubChem BioAssay)
This is a sample that favours compounds with a hit; in the whole collection about 19% have one here.
TDP1 inh = qHTS Assay for Inhibitors of Tyrosyl-DNA Phosphodiesterase (TDP1); Tyrosyl-DNA phosphodiesterase 1 (Homo sapiens), Q9NUW8; 0.28% of 350,000 active; Potency, µM (titrated, usually from 130 µM), without a hit: top-dose activity change, negative = inhibition, hits mostly inhibitors; recombinant TDP1, AlphaScreen DNA substrate cleavage; also: nearly all actives have a fitted effect of over 40% in size
Target sequence (Q9NUW8 whole entry, looked up): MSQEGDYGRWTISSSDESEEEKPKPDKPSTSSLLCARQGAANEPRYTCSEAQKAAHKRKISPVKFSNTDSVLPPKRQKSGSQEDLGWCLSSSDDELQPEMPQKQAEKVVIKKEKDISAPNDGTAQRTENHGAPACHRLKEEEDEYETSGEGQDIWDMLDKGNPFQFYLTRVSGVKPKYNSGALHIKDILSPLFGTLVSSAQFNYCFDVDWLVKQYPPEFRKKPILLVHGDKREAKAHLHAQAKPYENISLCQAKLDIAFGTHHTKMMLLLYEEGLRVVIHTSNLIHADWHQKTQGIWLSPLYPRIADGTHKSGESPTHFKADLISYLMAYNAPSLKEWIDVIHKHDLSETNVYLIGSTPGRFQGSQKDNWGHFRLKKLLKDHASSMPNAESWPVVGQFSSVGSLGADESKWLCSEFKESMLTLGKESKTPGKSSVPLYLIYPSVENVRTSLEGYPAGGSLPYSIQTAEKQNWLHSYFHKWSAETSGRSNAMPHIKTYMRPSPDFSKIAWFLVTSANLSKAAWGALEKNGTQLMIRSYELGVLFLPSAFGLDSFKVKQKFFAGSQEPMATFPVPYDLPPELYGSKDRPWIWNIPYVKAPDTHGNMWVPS
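Recombinant E. coli-expressed Tdp1 (1 nM) preincubated with compound 15 min at RT, then 5'-biotin/3'-phosphotyrosine-FITC DNA substrate (15 nM) added for 5 min. AlphaScreen beads (10 ug/ml) added, 10 min RT; tyrosine-FITC cleavage read as signal loss.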
Gal4-VP16 FLuc = VP16 counterscreen qHTS for inhibitors of ROR gamma transcriptional activity | Drosophila S2 Gal4-VP16 UAS-luciferase, luminescence, 20 h | Potency, µM (top dose mostly 53.6 µM), inactives show at the highest dose activity, negative = inhibition, actives largely listed as inhibitors | 3.5% of 310,000 active;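 also: Gal4-VP16 expression switched on by copper sulfate through the metallothionein promoter; nearly all actives have a fitted effect of over 50% in size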
RORg inh = qHTS for inhibitors of ROR gamma transcriptional activity | Nuclear receptor ROR-gamma (Mus musculus), P51450 | Drosophila S2 Gal4-RORgamma UAS-luciferase reporter, 20 h | Potency, µM (series often up to 53.6 µM), inactives show at the top dose activity change, negative = inhibition, usual class: inhibitors | 5.4% of 310,000 active; also: nearly all actives have a fitted effect of over 60% in size
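Read-out: Photinus luciferase luminescence; inhibitors lower reporter signal. Insect Schneider cells with Gal4-ROR gamma fusion under metallothionein promoter, UAS reporter; 700 uM final copper sulfate induction, 20 hr, ambient temperature.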
DT40 TDP1 no CPT = qHTS for Inhibitors of human tyrosyl-DNA phosphodiesterase 1 (TDP1): qHTS in cells in absence of CPT; DT40 Tdp1-/- hTDP1 cells, no CPT, ATP luminescence, 48 h; Potency, µM (series often up to 46.2 µM), for inactives: at the top dose activity change, negative = growth inhibition, actives largely listed as inhibitors; 15% of 420,000 active; AID 686978, 2013; also: nearly all actives have a fitted effect of over 55% in size
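Chicken DT40 Tdp1-/- cells stably complemented with human TDP1 were seeded at 400 cells/well with DMSO in place of 20 nM camptothecin. After compound pinning, cells grew at least 48 hr at 37 °C; viability read by CellTiter-Glo luminescence.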
TDP1 cell CPT = qHTS for Inhibitors of human tyrosyl-DNA phosphodiesterase 1 (TDP1): qHTS in cells in presence of CPT; 12% of 420,000 active; Potency, µM (top dose mostly 46.2 µM), inactives show at the top dose activity change, negative = growth inhibition, actives largely listed as inhibitors; chicken DT40 Tdp1-/-;hTDP1 cells + 20 nM CPT, ATP luminescence, 48 h; AID 686979, 2013; also: nearly all actives have a fitted effect of over 55% in size
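Chicken DT40 Tdp1-/- cells complemented with human TDP1, 400 cells/well, exposed to compounds plus 20 nM camptothecin for at least 48 h at 37 C; viability read as ATP content by CellTiter-Glo luminescence.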
* = called active by the depositor; ? = inconclusive; · = no result given; [ ] = another dose, or the depositor's remark. Calls follow the shape of the dose curve; as a rule, active = well fitted curve in the direction sought with a large enough effect; inconclusive = small, poorly fitted or top-dose-only effect, or another doubt; inactive = no such curve, though single readings can be large; an effect the other way counts as inactive or inconclusive. % is scaled to controls: 0 for no effect and ±100 for the full control effect; potency is read from the fitted curve at half-maximal effect.

SMILES	TDP1 inh	Gal4-VP16 FLuc	RORg inh	DT40 TDP1 no CPT	TDP1 cell CPT
Cc1cccc(N2CCN(C(=O)c3ccc(NC(=O)c4nsc5ccccc45)cc3)CC2C)c1 (configuration not stated)	0%	·	·	6.5µM*	9.2µM*
CC(C)[C@H](CO)NC(=O)[C@H]1O[C@@H](n2ccc(N)nc2=O)[C@H](O)[C@@H]1O	·	·	·	3%	1%
COc1cc(/C=N/O)ccc1OCc1ccc(Cl)cc1	2%	?	1.1µM*	·	·
Cc1ccc(OCCCSc2nc(-c3ccc(C(C)(C)C)cc3)nc3cc(=O)[nH]n23)cc1C	0%	·	·	26µM*	?
Cc1ccc(C)c(S(=O)(=O)N2CCCOC2CNC(=O)C(=O)NCCCN2CCOCC2)c1 (configuration not stated)	1%	-1%	-14%	7%	0%
CC(C)(C)C1C/C(=C/c2ccccn2)C(=O)/C(=C/c2ccccn2)C1 (configuration not stated)	4%	?	5.6µM*	0.52µM*	0.92µM*
Cn1c2ccc(F)cc2c2nnc(SCCN3CCOCC3)nc21	·	-10%	11%	-16%	1%
CNCC[C@@H](Oc1ccccc1C)c1ccccc1	-4%[56.1 µM]	5%	-11%	24µM*	?
C=C(c1nc2ccccc2s1)C1Cc2cccc3c2N(CCC3)C1 (configuration not stated)	·	·	·	0.089µM*	0.089µM*
Cc1ccc(C2=NN(C(=O)C3CCCO3)C(c3ccco3)C2)cc1 (configuration not stated)	1%	2%	-1%	?	-15%
CCCOc1ccc(-c2nc(N3CCC(C)CC3)c3ccccc3n2)cc1	0%[12.3 µM]	·	·	?	?
CC(C)NC(=O)C1Cc2c(-c3ccc(Cl)cc3)ccnc2O1 (configuration not stated)	·	·	·	-28%	-29%
O=C(Nc1nc2ccccc2n1CCN1CCOCC1)c1ccc(COc2ccccc2Br)o1	8%	5.6µM*	2µM*	?	?
CC1(C)N=C(N)N=C(N)N1c1cccc(C#N)c1	·	·	·	1µM*	?
CC1(c2ccccc2)CC(c2ccccc2)=Nc2nonc2N1 (configuration not stated)	5%	17%	-22%	1%	2%
Nc1ncncc1-c1ccc(F)cc1	·	·	·	?	-6%
CN1C(=O)C2C=CC1C1C(=O)N(c3ccccc3)C(=O)C21 (configuration not stated)	4%	-20%	-4%	4%	8%
CCOc1ccc(C)cc1S(=O)(=O)n1cnc2ccccc21	5%	-9%	-5%	4.1µM*	5.2µM*
CC(=O)c1c(C)[nH]c(C(=O)OCC(=O)N2CCN(S(=O)(=O)c3ccc(C)cc3)CC2)c1C	2%	·	·	?	-28%
